Inconclusive results are not listed. Calls of active or inactive are those of the source. The call rests on the fitted dose curve; in most records, active means well fitted cell-killing curve with a large enough effect; inconclusive means small, poorly fitted or top-dose-only effect, or effect the other way; inactive means flat fitted curve, though single readings scatter. Where a SMILES comes first, the peptide text is derived from it. [ ]: non-standard residue; d: D form. PhLac = O=C(O)[CH](O)Cc1ccccc1; NMeV = CN[CH](C(=O)O)C(C)C
How the values were obtained:
Assay in all cases: Primary qHTS to identify gynecologic anti-cancer compounds using libraries of approved drugs and bioactive compounds (AID 1345084); further: nearly all actives have a fitted effect of over 55% in size
Conditions in all cases: Gynecologic cancer cell panel viability, ATPlite luminescence, 48 h; series mostly up to 57.5 µM
C33A = tested on: C33A
Method in brief: (§1)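 Five-concentration response, 48 h; readout is ATP-driven luciferase luminescence.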

CAOV3 = tested on: CAOV3
Method in brief: as §1

CASKI = tested on: CASKI
Method in brief: as §1
On the % scale 0 is the no-effect control and ±100 the full control effect.

O=C(O)c1cc(O[C@@H]2O[C@H](CO[C@@H]3OC[C@@H](O)[C@H](O)[C@H]3O)[C@@H](O)[C@H](O)[C@H]2O)c2ccccc2c1O
inactive: Potency (C33A) | Potency (CAOV3) | Potency (CASKI)

CC1=C(CC(=O)O)c2cc(F)ccc2C1=Cc1ccc(S(C)(=O)=O)cc1
inactive: Potency (C33A) | Potency (CAOV3) | Potency (CASKI)

COc1cc(/C=C/C(=O)OC[C@H]2O[C@H](O[C@]3(CO)O[C@H](CO)[C@@H](O)[C@@H]3O)[C@H](O)[C@@H](O)[C@@H]2O)cc(OC)c1O
inactive: Potency (C33A) | Potency (CAOV3) | Potency (CASKI)

CCC(=O)O[C@]1(C(=O)CCl)[C@@H](C)C[C@H]2[C@@H]3C[C@H](F)C4=CC(=O)C=C[C@]4(C)[C@@]3(F)[C@@H](O)C[C@@]21C
inactive: Potency (C33A) | Potency (CAOV3) | Potency (CASKI)

CO/N=C(/C(=O)N[C@@H]1C(=O)N2C(C(=O)O)=C(CSC(=O)c3ccco3)CS[C@H]12)c1csc(N)n1
inactive: Potency (C33A) | Potency (CAOV3) | Potency (CASKI)

CCc1c(CC(N)=O)c2cc(OCCCP(=O)(O)O)ccc2n1Cc1ccccc1
inactive: Potency (C33A) | Potency (CAOV3) | Potency (CASKI)

CC(=O)OC[C@@]12[C@H](O)C[C@]3(C)C(=CCC4[C@@]5(C)CC[C@H](O[C@@H]6O[C@H](C(=O)O)[C@@H](O[C@@H]7O[C@H](CO)[C@@H](O)[C@H](O)[C@H]7O)[C@H](O)[C@H]6O[C@@H]6O[C@H](CO)[C@@H](O)[C@H](O)[C@H]6O)[C@](C)(CO)C5CC[C@]43C)[C@@H]1CC(C)(C)[C@@H](OC(C)=O)[C@@H]2O (some centres undefined)
inactive: activity change, negative = cytotoxicity (C33A) -7.61% [at 11.6 µM] | activity change, negative = cytotoxicity (CAOV3) 8.05% [at 11.6 µM] | activity change, negative = cytotoxicity (CASKI) 5.42% [at 11.6 µM]

C[C@@]12C[C@]3(O)O[C@H](O1)[C@]1(COC(=O)c4ccccc4)[C@H]3C[C@@]12O[C@@H]1O[C@H](COC(=O)c2ccccc2)[C@@H](O)[C@H](O)[C@H]1O
inactive: Potency (C33A) | Potency (CAOV3) | Potency (CASKI)

C/C=C/C=C/C=C/C(=O)O[C@@H]1C=C(CO)C(O)(C(=O)O)[C@@]2(C)CCCC(C)(C)[C@H]12 (some centres undefined)
inactive: Potency (C33A) | Potency (CAOV3) | Potency (CASKI)

C=C1CCC2C(C)(C)C(O)CCC2(C)C1CCC(C)CCOC(=O)CCC(=O)O (centres undefined)
inactive: Potency (C33A) | Potency (CAOV3) | Potency (CASKI)

CC(C)N(C[C@H]1O[C@@H](n2cnc3c(N)ncnc32)[C@H](O)[C@@H]1O)C1CC(CCc2nc3ccc(C(C)(C)C)cc3[nH]2)C1 (some centres undefined)
inactive: Potency (C33A) | Potency (CAOV3) | Potency (CASKI)

CN1C(=O)c2ccccc2NC(=O)[C@]12O[C@@H]2c1cccc(O)c1
inactive: Potency (C33A) | Potency (CAOV3) | Potency (CASKI)

CC(C)C(=O)O[C@@H]1[C@@H](O)[C@@H](O[C@H]2O[C@H](CO)[C@@H](O)[C@H](O)[C@H]2O)O[C@H](CO)[C@H]1O
inactive: Potency (C33A) | Potency (CAOV3) | Potency (CASKI)

CC(=O)c1c(O)cc2cccc3c2c1CC(C)(O)O3 (centres undefined)
inactive: Potency (C33A) | Potency (CAOV3) | Potency (CASKI)

COc1c(C)c2c(c(O)c1C/C=C(\C)CC/C=C(\C)CCC(=O)O)C(=O)OC2
inactive: Potency (C33A) | Potency (CAOV3) | Potency (CASKI)

CC(C)C(C(=O)N1CCCC1C(=O)O)N(C)C(=O)C(O)Cc1ccccc1 (centres undefined) (H-[PhLac]-[NMeV]-Pro-OH; configuration not given here)
inactive: Potency (C33A) | Potency (CAOV3) | Potency (CASKI)

O=c1ccn(C2OC(CO)C(O)C2O)c(=O)[nH]1 (centres undefined)
inactive: Potency (C33A) | Potency (CAOV3) | Potency (CASKI)

Cc1cc(O)cc(Oc2cc(C)c(C(=O)O)c(O)c2)c1
inactive: Potency (C33A) | Potency (CAOV3) | Potency (CASKI)
